# The entries come from a sample that favours hits as a whole.
# KDM4E inh: inhibitors of human JMJD2E histone demethylase; B2RXH2; JMJD2E catalytic domain, FDH-coupled NADH fluorescence (FDH is formaldehyde dehydrogenase); Potency, µM (top dose mostly 57.1 µM), for the others: top-dose activity change, negative = inhibition, usual class: inhibitors; 230,000 tested, 1.6% active; AID 2147; active = well fitted inhibition curve with a large enough effect, not every such curve was filed as active; inconclusive = small, poorly fitted or top-dose-only effect, or another doubt; inactive = no such curve, though single readings can be large or run the other way;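 also: 0% = wells with enzyme and -100% = buffer wells without enzyme; nearly all actives have a fitted effect of over 50% in size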
# PKM2 act: activators of human pyruvate kinase M2; P14618; purified PKM2, Kinase-Glo ATP luminescence, activation; response scale: 0% is enzyme alone, no compound; Potency, µM (doses to about 57.5 µM), without a hit: at the highest dose activation, most hits filed as activators; 260,000 tested, 0.34% active; also: nearly all actives have a fitted effect of over 55% in size
# Target sequence (P14618 whole entry, looked up): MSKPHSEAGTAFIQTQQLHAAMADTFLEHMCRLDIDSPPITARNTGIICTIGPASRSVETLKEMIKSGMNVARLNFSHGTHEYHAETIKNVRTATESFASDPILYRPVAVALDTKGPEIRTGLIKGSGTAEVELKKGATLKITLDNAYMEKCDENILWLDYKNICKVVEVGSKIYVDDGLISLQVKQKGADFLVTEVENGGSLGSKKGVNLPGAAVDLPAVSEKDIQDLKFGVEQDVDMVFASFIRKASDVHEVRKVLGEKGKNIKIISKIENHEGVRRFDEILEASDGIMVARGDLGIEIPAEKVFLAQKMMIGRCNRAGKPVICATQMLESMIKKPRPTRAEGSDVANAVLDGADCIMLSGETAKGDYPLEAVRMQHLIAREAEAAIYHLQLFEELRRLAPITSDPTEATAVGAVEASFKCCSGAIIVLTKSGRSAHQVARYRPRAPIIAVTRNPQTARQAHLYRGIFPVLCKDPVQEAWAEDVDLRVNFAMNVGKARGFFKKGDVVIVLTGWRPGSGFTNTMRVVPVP
#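 Purified hPK-M2 (>95%) run at intermediate activity with 0.1 mM ADP and 0.5 mM PEP in 50 mM imidazole pH 7.2, KCl, MgCl2; 1 h room temperature. ATP formed read by Kinase-Glo luminescence; normalized to uninhibited and no-enzyme controls.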
# RECQ1 inh: blocks DNA unwinding by human RECQ1; P46063; Potency, µM (top dose mostly 57.3 µM), inactives show at the top dose activity, negative = inhibition, most hits filed as inhibitors; AID 2549; 240,000 tested, 0.54% active; RECQ1 DNA unwinding, red fluorescence kinetic read;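 also: plate controls were vehicle for no effect and no enzyme for full effect; nearly all actives have a fitted effect of over 30% in size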
#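 RECQ1T1 50 nM; forked duplex (20 bp + 30-nt ss tails) 200 nM, ATP 2 mM final; pH 8.0, 2 mM MgCl2, 2.5 ug/ml poly(dI-dC); 15 min compound preincubation; discontinuous kinetic read over 2 h at RT.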
# BLM inh: Bloom syndrome helicase (human) inhibition; Potency, µM (titrated, usually from 56.1 µM), for inactives: at the top dose activity change, negative = inhibition, actives largely listed as inhibitors; P54132; 350,000 tested, 0.2% active; recombinant BLM DNA unwinding, fluorescence dequenching;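 also: plate controls were vehicle for no effect and no enzyme for full effect; nearly all actives have a fitted effect of over 35% in size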
# APE1 inh: inhibitors of human APE1 endonuclease | recombinant APE1, TAMRA/BHQ-2 abasic DNA cleavage fluorescence | Potency, µM (top dose mostly 65.8 µM), inactives show at the highest dose activity change, negative = inhibition, usual class: inhibitors | 350,000 tested, 0.35% active | AID 2517;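 also: plate controls were vehicle for no effect and reference inhibitor for full effect; nearly all actives have a fitted effect of over 55% in size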
#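 APE1 at 0.75 nM preincubated 15 min at room temperature with compound. Reaction then started with 50 nM double-stranded THF-abasic substrate labelled with TAMRA/BHQ-2, and 525/598 nm fluorescence read kinetically. Activity taken as third-minus-first read difference, normalized to DMSO and NSC13755 controls.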
# * = called active by the depositor; i = inactive; ? = inconclusive; . = no result shown; ! = not active in a repeat; [ ] = dose if it differs, or a comment. Unless noted, calls follow the shape of the dose curve; as a rule, active = well fitted curve in the direction sought with a large enough effect; inconclusive = small, poorly fitted or top-dose-only effect, or another doubt; inactive = no such curve, though single readings can be large; an effect the other way counts as inactive or inconclusive. Unless noted, % is scaled to controls: 0 for no effect and ±100 for the full control effect; potency is read from the fitted curve at half-maximal effect.
SMILES,KDM4E inh,PKM2 act,RECQ1 inh,BLM inh,APE1 inh
CC(C)[C@@H]1NC(=O)[C@H](CCCCN)NC(=O)[C@@H](Cc2c[nH]c3ccccc23)NC(=O)[C@H](Cc2ccc(O)cc2)NC(=O)[C@@H](NC(=O)[C@H](N)Cc2ccccc2)CSSC[C@@H](C(=O)N[C@@H](Cc2c[nH]c3ccccc23)C(N)=O)NC1=O,.,.,9%,4%,-3%
Oc1ccc(/C=N/N(Cc2ccccc2)c2ccccc2)c(O)c1O,20µM*,15%,-26%,-27%,?
COC(=O)C1=COC(OC2OC(CO)C(O)C(O)C2O)C2C1C=CC2(O)CO (stereo not drawn),-5%,14%,-15%,-6%,7.9µM*
CC1=NN(c2ccc(C(=O)O)cc2)C(=O)/C1=C/c1ccc(-c2ccccc2F)o1,.,.,.,1%,-2%
CSc1nc(N)nc(SCC(=O)C(C)(C)C)c1C#N,7%,1%,-1%,-4%,5%
CC1=CC(=C(c2ccc(N)cc2)c2ccc(N)cc2)C=CC1=N,.,.,.,-14%,.
COc1ccc(-c2nnc(Nc3ccc(OC)c(C(N)=O)c3)c3ccccc23)cc1,.,.,.,-16%,.
O=C(NCc1ccccn1)C(=O)N/N=C/c1ccccc1O,6.3µM*,-14%,24%,-2%,0%
CNc1ccccc1C(=O)OC,22µM*,-14%,i,0%,18%
COc1ccc(C2=Nn3c(nnc3-c3ccc(OC)cc3OC)SC2)cc1,.,.,-8%,2%,-1%
COc1cc(/C=C2/CC/C(=C/c3ccc(O)c(OC)c3)C2=O)ccc1O,11µM*,11%,12%,-11%,3%
[N-]=C=C1C(=S)NC(=O)[C@H]([n+]2ccccc2)[C@H]1c1ccc(Cl)cc1,?,-19%,32µM*,3%,?
CC(=O)O[C@H]1CC[C@H]2[C@@H]3CCc4cc(O)ccc4[C@H]3CC[C@]12C,-29%,-10%,-16%,-3%,5%
N#Cc1nc(-c2ccc(OCc3ccccc3Cl)cc2)oc1NCCCn1ccnc1,3.2µM*,-21%,-1%,-10%,-3%
COc1ccc(C2C=C3CNS(=O)(=O)C3CC2OC(=O)c2cccc(C)c2)cc1 (stereo not drawn),.,.,-2%,-13%,-9%
Oc1ccc2ccccc2c1C=NCc1ccccc1,?,5%,-8%,-11%,2%
COC(=O)C1=C(C(=O)OC)[C@@H]2N(C)c3ccc(OC)cc3[C@@]23C[C@@H](C(=O)OC)N(S(=O)(=O)c2c(C)noc2C)C3=N1,8%[11.4 µM],-3%[11.5 µM],-16%[11.5 µM],-2%[12.4 µM],-1%[12.4 µM]
O=c1cc(-c2ccc(O)c(O)c2)oc2cc(OC3OC(CO)C(O)C(O)C3O)cc(O)c12 (stereo not drawn),11µM*,.,20µM*,-16%,?
CC(=O)N1CCc2ccc(S(=O)(=O)Nc3ccccc3Cl)cc21,3%,13µM*,i,-9%,19%
O=C(NCc1nnc2c(C(F)(F)F)cc(Cl)cn12)C1CCCC1,.,1%,.,-2%,53%
CCN(CC)CCOC(=O)c1ccc(NC(=O)CCCN2C(=O)S/C(=C/c3ccc(OC)cc3)C2=S)cc1,.,-3%,.,-7%,34µM*
COc1ccc(C)cc1S(=O)(=O)NCC(c1cccnc1)N1CCc2ccccc2C1 (stereo not drawn),.,11µM*,.,-4%,12%
CCc1ccccc1N(C)S(=O)(=O)c1ccc2c(c1)C(C)(C)C(=O)N2C,.,.,.,-2%,.
C/C(=N\NC(=O)c1ccc(NS(=O)(=O)c2cccs2)cc1)c1ccc(O)cc1O,13µM*,-1%,7%,-4%,11%
CCOC(=S)SCC(=O)Nc1nccs1,-9%,18µM*,15%,-1%,0%
SMILES,KDM4E inh,PKM2 act,RECQ1 inh,BLM inh,APE1 inh
O=S(=O)(Nc1cc(Sc2ncn[nH]2)c(O)c2ccccc12)c1ccccc1,13µM*,-15%,-7%,28µM*,3%
CSc1nc(C)cc(OCC(=O)N/N=C/c2ccccc2O)n1,25µM*,-3%,-6%,3%,8%
CCc1ccc(/C=C2\CN(CC)Cc3c2nc2ccccc2c3C(=O)O)cc1,15%,13µM*,-4%,-26%,3%
CC1=C(C#N)C(=O)N(C2CCS(=O)(=O)C2)C(=O)/C1=C\c1ccco1 (stereo not drawn),?,27%,3.2µM*,7.1µM*,1.6µM*
COc1cccc(/C=N/Nc2ncnc3c2[nH]c2ccc(C)cc23)c1OC,?,?,-8%,14µM*,2%
O=C/C=C/c1ccc(O)cc1,28µM*,.,-7%,-1%,0%
C=C/C1=C/Cc2ccccc2C(C[N+](=O)[O-])C(C(=O)OC)(C(=O)OC)C1 (stereo not drawn),.,.,i[11.5 µM],-1%[12.4 µM],24%[12.4 µM]
Cc1ccc(F)c(C2C3C=CCCC3(C)C(=O)N2Cc2ccccc2)c1 (stereo not drawn),.,.,i,-12%,-10%
CCOC(=O)C1=C(CN(CC)Cc2ccccc2)NC(=O)NC1c1ccc(OC(C)C)cc1 (stereo not drawn),.,.,.,-10%,.
COc1ccccc1NC(=O)CSc1nc(N)c(C#N)cc1C#N,-8%,14µM*,i,-5%,-3%
Nc1ccccc1N=Cc1ccc(-c2cccc(Cl)c2)o1,?,28µM*,-16%,-9%,-9%
COc1ccc(C(=O)N2CCN(Cc3ccccc3)CC2)cc1[N+](=O)[O-],.,2%[11.5 µM],.,-3%,-1%
c1cn(-c2cc(-c3ccc4c(c3)OCO4)ncn2)cn1,.,.,-8%,-2%,8.9µM*
N#Cc1ccc(N=c2ssnc2Cl)cc1,?,-24%,-3%,2%,10%
Nc1c(Cl)cc(Cl)cc1Cl,.,.,4%,.,3%
O=C(N/N=C/c1c(O)n(Cc2ccccc2)c(=O)c2ccccc12)c1cccnc1,?,-8%,-12%,-18%,-3%
C/C(N)=C(/C#N)C(=O)CSc1nnnn1-c1ccc(C)cc1,2%,-1%,20µM*,-7%,-3%
CCC(Cc1c(I)cc(I)c(O)c1I)C(=O)O (stereo not drawn),.,.,.,6%,.
O=S(=O)(Nc1ccccc1)c1cccc2nsnc12,.,16%,.,-12%,7.5µM*

# Screening results deposited in PubChem by National Center for Advancing Translational Sciences (NCATS).
